# Data from the supplement of paper PMC6555819.
# Tested on: VDR:RXRa (NR concentration 270 nM, RXRa partner concentration 90 nM)
# Test: PBM binding z-score (relative to random genomic background probes); higher = stronger binding; sequences stand for … in GC…GCGATTGACAGCGTAGAATGAAGG
# Protocol: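 Protein-binding microarray (Agilent 4x180K custom design, double-stranded 60-nt probes: 5' GC cap, 34-nt variable region, 24-nt constant primer region; full probe sequence given). Purified or IVT nuclear receptor:RXRα heterodimers (3:1 NR:RXRα, mostly 270:90 nM) or homodimers were incubated for 1 h in PBS with 2% milk and no ligand, then detected with Alexa488 antibodies. Fluorescence from o1-orientation probes (~5 replicates averaged) was converted to z-scores against 500 random hg19 background probes. Variable regions are seed direct-repeat (DR0–DR5) sites, all their single-nucleotide variants and half-site ablations.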
row,Sequence,PBM binding z-score
1,CGAACTAGGTCACCAGGACAATGAAGAGGTTGGA,2.21
2,AGTCAGAGTTCATCTAGGTAACGTAAGATATGCT,5.48
3,CGTCCAAGGTCACCAGGTCAGTGAAAGCGACGTG,5.3
4,TCGAGTAGTTTACGGGGGCATTCAGGGATGAAGA,3.09
5,CAAACTAGGTCAAAGGTCAACGTCGAGCCAACCA,6.69
6,CGATCTAGGTCACCAGGACAGTGAAGAGGTTGGA,1.76
7,CCTACTGGGCCACGAAAGGTAATTGATTCAGTGA,-0.34
8,TCTAGTTGGTCACGGGGGTCACACACGACGGGTA,6.57
9,ATATCTAGGTAAAAGTTCAGTGAATCCCGAGGAT,1.59
10,TAGCCTAGGTCATTCAGGGGCCAGTATGGAAAGC,3.13
11,CCAACTAGGTCATTGACAGGACAGTGAATAGTAA,2.29
12,CGTCCAAGGTCAATGCAAGGTCAGTGAAAGCATT,6.14
13,TCTCGGATGACACGAAAGGTCAGAGCTCGACATC,2.94
14,ATCGAAAGGTCGAGTTGAGTATAGAGAAAGGGAA,3.04
15,TATACTGGGTCAAAGGCCAGAGTACGAATGTCGA,2.38
16,CCGAGTAGGTTACGAGGGGGCTTTCAGTGCGAAT,2.13
17,CCGAGTAGGTTACCAGGGGGCATTCAGTGCGAAT,4.94
18,CCTGGCAGGCCAGGGTCACTCAAGCATTTCGCTT,2.52
19,CAAACTAGGTCACCGGAAGGTCAAAGTTCGCATG,6.38
20,CCGAGTAGGTTACGAGGGGGCATTCGGTGCGAAT,5.48

row,Sequence,PBM binding z-score
1,TATACAGGATCAAAGGCCAGAGTACGAATGTCGA,0.61
2,CGATCTAGGTCAAAGGACAGTGAAAGGCGACGTA,1.15
3,CGAACTAGGTCACCGGGACAGTGAAGAGGTTGGA,2.52
4,ACTTACGGGTCAACGGGGTTATAGCACGCGTATA,7.87
5,CAAACTAGGTCAAAGGTCAAAGTAGAGCCAACCA,6.71
6,CCTACTGGGCCATACAGAGGTCATTGATCATATG,4.09
7,CGAACTAGGTCACCATGACAGTGAAGAGGTTGGA,1.78
8,ACTAGCAGGTCAAGGGTCACTCAAGATTAGTCCG,5.4
9,CGAACTAGGTCAAAGGACAGTGAAAGGCGACGTA,1.32
10,GCTATTAGGTGAAAGGGCAACCGAATGATTCTCG,0.806
11,GGAACTAGGGCAAAGTTGATAGCATCTGTCGACG,-0.0768
12,CTATGTTGGTTAAGGGGGTCATTCAGTTTGAAAG,6.64
13,CAAACTAGGTCAAAGGTCAAAGACGAGCCAACCA,6.69
14,CTATGTAGGTTAAGGGGGTCATTCGGTTTGAAAG,7.56
15,ATCGAAAGGTGGACGAGGTGAGTATACACCGTTT,0.85
16,CGTCCGAGGTCAATGCTAGGTCAGTGAAAGCATT,5.63
17,CGTCCAAGGTCAAAGGTCAGTAAAGAGATGACGG,6.53
18,CGAGCTAGGTCACCAGGACAGTGAAGAGGTTGGA,1.63
19,CGTCCAAGGTCAGCAGGTCACTGAAAGCGACGTG,4.5
20,CGAACTAGGTCAAAGGACAGTGCAAGGCGACGTA,1.68
